Source: PubChem
Only some compounds are listed: those with a hit (about 4% of all), similar ones and a draw of the others.
Cl transport mod = KCC2 cotransporter modulators, thallium flux, primary screen, cell-based, HEK293 KCC2, FluoZin-2 fluorescence, MLSMR. KCC2 cells, thallium flux FluoZin-2 fluorescence. Solute carrier family 12 member 5 (Homo sapiens), Q9H2X9. B-score of Tl+ flux slope (higher = more flux/activation; lower = inhibition) at 10 µM. hit rate 2.2% among 190,000;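 active means thallium flux slope and its plate-corrected score both differing from the plate sample mean at a set confidence after two filtering rounds, in either direction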;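 further: slope of fluorescence scaled to starting intensity during 10 to 20 s after thallium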
HSV augment = enhancers of HSV replication in host cells, fold increase, host cell viability; hit rate 0.005% among 220,000; HSV replication augmentation in cells; maximum fold increase; in the data active means maximum fold increase above about 1.5; inconclusive means no clear call, values can overlap the other calls; tested in PC3 cells
Measles CPE = compounds protecting cells from measles virus cytopathic effect, primary screen, measles RdRp inhibitor project, single point, MLSMR library, absorbance | hit rate 1.5% among 140,000 | protection (pct of control), % at 4 µM | AID 841, 2007 | Measles virus-infected cells, CPE protection; in the data active means protection mostly above about 24%, no sharp cut-off; inactive means mostly below about 26%
ROMK primary = ROMK potassium channel modulators, primary screen, cell-based, thallium flux, MLSMR library; hit rate 2% among 130,000; ATP-sensitive inward rectifier potassium channel 1 (Homo sapiens), P48048; Tet-inducible ROMK, thallium flux fluorescence; actives lie on both sides; B-score at 10 µM;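 active means signal ratio slope over the read window, or its plate-corrected B-score, at least 3 SD from the plate mean, either direction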;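 further: B-score of the F/F0 ratio slope over 7 to 12 s after thallium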
Target sequence (P48048 whole entry, looked up): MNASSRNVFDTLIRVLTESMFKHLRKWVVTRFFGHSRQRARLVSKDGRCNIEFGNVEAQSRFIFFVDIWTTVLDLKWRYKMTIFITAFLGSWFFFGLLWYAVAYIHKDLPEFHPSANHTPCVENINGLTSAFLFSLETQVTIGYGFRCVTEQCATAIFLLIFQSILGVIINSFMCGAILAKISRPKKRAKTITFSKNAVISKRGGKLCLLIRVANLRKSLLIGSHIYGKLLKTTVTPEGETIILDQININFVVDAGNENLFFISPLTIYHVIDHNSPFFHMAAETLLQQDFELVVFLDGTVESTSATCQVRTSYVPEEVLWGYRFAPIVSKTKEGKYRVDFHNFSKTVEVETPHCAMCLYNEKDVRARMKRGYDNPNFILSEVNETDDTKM
Arbovirus anti = antivirals against arbovirus infection, primary screen, cell-based, full library, 10K replicate subset | arbovirus infection cell-based antiviral screen | inhibition, % at 10 µM | hit rate 0.37% among 200,000 | AID 1251, 2008; in the data active means inhibition above about 30%
Numbers without * were called inactive.

CCN(CC)S(=O)(=O)c1ccc(OC)c(NC(=S)Nc2cccc(C)c2C)c1 was read as Cl transport mod 0.095, HSV augment inactive, Measles CPE 45*, ROMK primary 0.019 and Arbovirus anti -1.
Screening CCCCn1c(NS(=O)(=O)c2ccccc2)c(S(=O)(=O)c2ccc(C)cc2)c2nc3ccccc3nc21 returned Cl transport mod -7.1*, HSV augment inactive, Measles CPE 13 and Arbovirus anti -6.
Screening O=C(O)c1ccc(CSc2nc(-c3ccc(Cl)cc3)cc(C(F)(F)F)n2)cc1 returned Cl transport mod -1.2, HSV augment inactive, Measles CPE 2, ROMK primary 2.4 and Arbovirus anti -18.
Screening CCOCC(=O)N1CCC(Cc2ccccc2)CC1 returned Cl transport mod -0.98, HSV augment inactive, ROMK primary 0.79 and Arbovirus anti -4.
`O=C(Nc1ccc(Cl)cn1)c1cc2ccccc2o1` gave Cl transport mod -1.5, HSV augment inactive, Measles CPE 13 and Arbovirus anti 0.
For O=C(Nc1ccc(NC(=O)C2CC2)nc1)c1cccs1 the results were Cl transport mod -0.047, HSV augment inactive, Measles CPE 57*, ROMK primary 0.48 and Arbovirus anti -5.
For O=C(Nc1nc2ccccc2[nH]1)c1cccc([N+](=O)[O-])c1 the results were HSV augment inactive, ROMK primary 0.81 and Arbovirus anti -2.
Screening Cc1ccc(C(=O)N2CCc3ccccc32)o1 returned Cl transport mod -2.1, HSV augment inactive, Measles CPE 1, ROMK primary -0.51 and Arbovirus anti -6.
Cc1ccc(C(=O)N2CCCC(C(=O)c3ccc(Oc4ccccc4)cc3)C2)cn1 (centres undefined) was read as Cl transport mod -1.9, HSV augment inactive, ROMK primary -1.1 and Arbovirus anti -4.
Screening COc1cc(C2NC(=O)NC(C)=C2C(=O)OCC2CCCO2)cc(OC)c1OC (centres undefined) returned Cl transport mod 0.75, HSV augment inactive, ROMK primary 0.35 and Arbovirus anti -1.
For CCOC(=O)CCNC(=O)Nc1ccc2nc(C)n(Cc3ccc(Cl)cc3)c(=O)c2c1 the results were Cl transport mod 0.17, HSV augment inactive, Measles CPE 38*, ROMK primary -1.4 and Arbovirus anti 6.
`CC(=O)c1ccc(NC(=S)NCCc2cccc(Cl)c2)cc1` gave Cl transport mod -0.61, HSV augment inactive, ROMK primary -0.46 and Arbovirus anti 7.
Cc1c(NS(=O)(=O)c2cccc(C(=O)OCC(=O)N(C)C3CCCCC3)c2)c(=O)n(-c2ccccc2)n1C was read as Cl transport mod 1.5, HSV augment inactive, ROMK primary 0.095 and Arbovirus anti 18.
For O=C(N/N=C/c1ccc(N2CCOCC2)cc1)C1COc2ccccc2O1 (centres undefined) the results were Cl transport mod 0.012, HSV augment inactive, ROMK primary -0.083 and Arbovirus anti 1.
Screening CCOC(=O)C1CCN(C(c2cc3ccc(C)c(C)c3[nH]c2=O)c2nnnn2C2CCCCC2)CC1 (centres undefined) returned Cl transport mod -1.5, HSV augment inactive, Measles CPE 7, ROMK primary -2.5* and Arbovirus anti 7.
For CCNC(=S)N/N=C1\CCCCc2ccccc21 the results were Cl transport mod 6.6*, HSV augment inactive, Measles CPE 8 and Arbovirus anti 1.
For COc1ccc([N+](=O)[O-])cc1NC(=O)c1ccc(N2C(=O)CCC2=O)cc1 the results were HSV augment inactive.
CC(C)n1cc(CN2CCCC(CO)(Cc3cccc(Cl)c3)C2)cn1 (centres undefined) was read as HSV augment inactive, ROMK primary -1.6 and Arbovirus anti -1.
Screening COc1ccc([C@H]2C(C#N)=C([S-])N[C@](C)(O)[C@@H]2[n+]2ccccc2)cc1 returned Cl transport mod -0.4, HSV augment inactive and ROMK primary -0.023.
CCOC(=O)CSc1nnc(-c2ccco2)n1-c1ccc(C)cc1 was read as Cl transport mod 0.26, HSV augment inactive, Measles CPE 38*, ROMK primary 0.97 and Arbovirus anti 5.
For CCNC(=S)N1CCC(C(N)=O)CC1 the results were Cl transport mod 0.69, HSV augment inactive and ROMK primary 0.032.
CC1=CC2=NC(=O)/C(=C/c3cccs3)C(=N)N2O1 was read as Cl transport mod -0.0098 and HSV augment inactive.
Screening CN(C(=O)c1c(Cl)nc2sccn12)C1CCCCC1 returned Cl transport mod 0.36, HSV augment inactive, Measles CPE 23*, ROMK primary -0.68 and Arbovirus anti -5.
COc1cc(NC(=O)CCCC(=O)OCC(F)(F)C(F)F)nc(OC)n1 was read as HSV augment inactive, Measles CPE 17, ROMK primary 0.66 and Arbovirus anti 106*.
O=C(Cc1ccccc1)NC(=S)Nc1cccc(C(F)(F)F)c1 was read as Cl transport mod 6*, HSV augment inactive, Measles CPE 13 and Arbovirus anti 4.
S=c1nc(-c2ccccc2)[nH]n1-c1ccccc1 was read as Cl transport mod 53*, Measles CPE 6, ROMK primary 6.1* and Arbovirus anti 7.
For O=C(N1CCN(c2ccccn2)CC1)C(Cl)(Cl)Cl the results were Cl transport mod 0.44, HSV augment inactive, Measles CPE 5, ROMK primary -0.47 and Arbovirus anti -7.
Screening O=C1CC(c2ccc(Br)cc2)NC(c2ccc(Br)cc2)C1c1ccccc1 (centres undefined) returned Cl transport mod -0.063, HSV augment inactive, Measles CPE 53* and Arbovirus anti 45*.
NC(=S)N/N=C/c1ccccc1OCCSc1ccc(Cl)cc1 was read as Cl transport mod 1.6, HSV augment inactive, Measles CPE 11, ROMK primary -0.081 and Arbovirus anti -38.
For COCCOC(=O)/C=C1/NC(=O)CS1 the results were Cl transport mod -0.24, HSV augment inactive, Measles CPE 27, ROMK primary -0.34 and Arbovirus anti 10.
O=[N+]([O-])c1cc(/C=N\Nc2nc(-c3ccccc3)cs2)ccc1O was read as Cl transport mod -1.6, HSV augment inactive, ROMK primary 0.35 and Arbovirus anti 48*.
CC1(C)CC2CC(C)(CN2C(=S)Nc2ccccc2)C1 (centres undefined) was read as Cl transport mod 0.45, HSV augment inactive and Arbovirus anti 3.
For CS(=O)(=O)c1nsc2nc(=O)c(/C=C3\C=Nc4ccccc43)c(N)n12 the results were Cl transport mod -1.2, HSV augment inactive, ROMK primary -0.029 and Arbovirus anti 46*.
